High-throughput results: PubChem BioAssay, National Center for Advancing Translational Sciences (NCATS)
Most compounds without a hit are left out; they make up all but 12% or so of the library.
ALDH1A1 block: blocks purified human ALDH1A1 activity; AID 1030; 220,000 compounds, 7.3% hits; Purified ALDH1A1, NADH fluorescence, propionaldehyde substrate; Potency, µM (highest dose often 75.3 µM), without a hit: top-dose activity, negative = inhibition, usual class: inhibitors; P00352; active = well fitted inhibition curve with a large enough effect, not every such curve was filed as active; inconclusive = small, poorly fitted or top-dose-only effect, or another doubt; inactive = no such curve, though single readings can be large or run the other way;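 note: plate controls were no enzyme wells and a reference inhibitor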
Gal4-VP16 FLuc: counter-screen for ROR gamma inhibitors: Gal4-VP16 reporter; Drosophila S2 Gal4-VP16 UAS-luciferase, luminescence, 20 h; Potency, µM (titrated, usually from 53.6 µM), inactives show top-dose activity, negative = inhibition, most hits filed as inhibitors; 310,000 compounds, 3.5% hits; AID 2546;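 note: Gal4-VP16 expression switched on by copper sulfate through the metallothionein promoter; nearly all actives have a fitted effect of over 50% in size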
Sfp PPTase inh: blocks B. subtilis Sfp PPTase activity; Biochemical Sfp PPTase activity, qHTS; Q9F4F7; 310,000 compounds, 3.5% hits; Potency, µM, without a hit: largest response in the series, negative = inhibition, actives largely listed as inhibitors;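 note: the enzyme is Sfp with the accession as filed and its product quenches rhodamine fluorescence; 0% = enzyme reaction without inhibitor and -100% = no enzyme wells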
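Fluorescence-quenching assay with 15 nM Sfp, 5 uM rhodamine-CoA and 12.5 uM BHQ-2-labelled ybbR peptide in pH 7.6 Hepes/MgCl2 buffer. Enzyme was pre-incubated with compound for 15 min at room temperature. Rate was taken from the 30-min fluorescence change (525/598 nm).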
PLK1 PBD block: inhibitors of human PLK1 polo-box domain binding; 360,000 compounds, 2.8% hits; P53350; Plk1 PBD binding of FITC phosphopeptide, fluorescence polarization; Potency, µM, for inactives: max response, negative = inhibition, hits mostly inhibitors; AID 720504; note: series mostly up to about 57 µM; nearly all actives have a fitted effect of over 65% in size
Target sequence (P53350 whole entry, looked up, the tested form may be a part): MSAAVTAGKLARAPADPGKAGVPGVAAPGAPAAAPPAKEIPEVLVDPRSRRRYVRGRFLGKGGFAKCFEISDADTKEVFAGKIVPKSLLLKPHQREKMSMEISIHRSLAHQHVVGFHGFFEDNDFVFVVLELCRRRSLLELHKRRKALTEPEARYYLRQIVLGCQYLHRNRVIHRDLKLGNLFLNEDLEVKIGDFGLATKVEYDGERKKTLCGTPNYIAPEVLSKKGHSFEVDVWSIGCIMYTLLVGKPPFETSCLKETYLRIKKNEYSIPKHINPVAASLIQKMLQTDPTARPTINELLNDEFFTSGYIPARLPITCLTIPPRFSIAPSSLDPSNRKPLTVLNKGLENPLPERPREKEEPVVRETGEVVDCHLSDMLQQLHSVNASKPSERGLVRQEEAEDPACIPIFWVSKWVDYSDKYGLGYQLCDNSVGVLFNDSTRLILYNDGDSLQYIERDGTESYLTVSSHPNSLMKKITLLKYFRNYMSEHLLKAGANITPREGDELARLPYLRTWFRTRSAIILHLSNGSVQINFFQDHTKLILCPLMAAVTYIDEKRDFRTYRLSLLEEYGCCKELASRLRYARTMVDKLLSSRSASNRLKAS
RORg inh: inhibitors of mouse ROR gamma transcriptional activity | Potency, µM (titrated, usually from 53.6 µM), without a hit: top-dose activity change, negative = inhibition, actives largely listed as inhibitors | 310,000 compounds, 5.4% hits | Drosophila S2 Gal4-RORgamma UAS-luciferase reporter, 20 h | P51450; note: nearly all actives have a fitted effect of over 60% in size
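Drosophila Schneider cells stably carrying a metallothionein-driven Gal4 DBD–ROR gamma fusion and a UAS-Photinus luciferase reporter were exposed to compound for 1 hr, then induced with copper sulfate (700 uM final) for 20 hr at ambient temperature before luminescence reading.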
* marks the source's active call; other numbers are inactive results; ? = inconclusive; . = no result shown; [ ] = remark or other dose. Unless noted, calls come from the whole dose curve; as a rule, active = well fitted curve in the direction sought with a large enough effect; inconclusive = small, poorly fitted or top-dose-only effect, or another doubt; inactive = no such curve, though single readings can be large; an effect the other way counts as inactive or inconclusive. Unless noted, % is set by controls: 0 for no effect and ±100 for the full control effect; potency is the fitted concentration of half-maximal effect.

SMILES | ALDH1A1 block | Gal4-VP16 FLuc | Sfp PPTase inh | PLK1 PBD block | RORg inh
COc1ccc(-c2noc(CN3CCN(C(=O)c4cccs4)CC3)n2)c(OC)c1OC | . | 2% | 5% | 21µM* | -15%
O=C1CCCN1CCC1CCN(C2CC(=O)N(c3ccc(Cl)cc3)C2=O)CC1 (stereo not drawn) | 20µM* | -24% | -27% | -8% | ?
Cc1cc(C(=O)N/N=C/C=C/c2ccc3c(c2)OCO3)n[nH]1 | ? | 1% | 15% | -10% | ?
C/C(=N\Nc1nnc(-c2ccccc2)c(-c2ccccc2)n1)c1cccc([N+](=O)[O-])c1 | ? | -8% | 50µM* | -2% | -42%
O=C(COc1ccc(F)cc1Br)N1CCc2ccccc21 | 4% | . | 6% | -6% | 0%[0.365 µM]
CC1CN(C2CCN(S(=O)(=O)c3ccc4ccccc4c3)CC2)CC(C)O1 (stereo not drawn) | 14µM* | 2% | 32µM* | -10% | -5%
COC(=O)[C@H](CO)NS(=O)(=O)c1ccc(C)cc1 | . | . | . | -1% | .
Cc1ccc(-n2[nH]c(C)c(/C=N/NC(=O)c3ccc(O)cc3O)c2=O)cc1 | . | 7.1µM* | 9% | -19% | 2.5µM*
C[C@H]1CN=C(Nc2ccccc2)N1CC1CCCCCC1 | . | -5% | 4% | -8% | -11%
C=CCNC(=S)NN=C1CCC(c2ccccc2)CC1 (stereo not drawn) | . | 20µM* | -13% | -10% | 13µM*
COc1cccc(-c2cnc3c(NC(C)=O)cc(-c4ccc(C(=O)NC5CC5)cc4)cn23)c1 | . | . | . | 1% | .
CCN1C(=O)/C(=C\N(C)C)NC1=S | 18% | -1% | 4% | 2% | -17%
COc1ccccc1/C=C/C=N\N1CCN(Cc2ccccc2Cl)CC1 | 20µM* | ? | 22µM* | 1% | ?
COc1ccc(CNC(=O)CCSCc2ccccc2Cl)c(OC)c1 | ? | -8% | 6% | 2% | 14%
Cc1cccc(Cl)c1NC[C@H](O)CN1CCN(C)CC1 | 1%[13.5 µM] | . | . | . | .
Cc1c(Cc2ccc3c(c2)OCO3)sc(NC(=O)c2cccc3ccccc23)c1C(N)=O | 14µM* | 6% | 35µM* | 6µM* | ?
NS(=O)(=O)c1ccc(S(=O)(=O)N2CCN(C3CCCC3)CC2)cc1 | . | -1% | -4% | -1% | 2%
CCCCC/C=C\C/C=C\C/C=C\C/C=C\CCCCCC(N)=O | -2% | 7% | -12% | . | -2%
NS(=O)(=O)c1ccc(NC(=S)NC(=O)/C=C/c2ccco2)cc1 | ? | -5% | 20µM* | -9% | 10%[10 µM]
COc1ccc(CSc2nncn2C)cc1[N+](=O)[O-] | 20µM* | 3% | 3% | 2% | -6%
O[C@H](C[C@@H]1CCCCN1)c1ccc2c(c1)oc1ccccc12 | 8%[13.5 µM] | . | . | . | .
O=C(c1cc(-c2cccs2)on1)N1CCCc2ccccc21 | 14µM* | 0% | -12% | 5% | -5%
Cc1cc(C)c2nc3s/c(=C/c4ccccc4)c(=O)n3c2c1 | 3.2µM* | -8% | 8.9µM* | . | -34%
C=CCC(c1ccccc1)N(C(C)=O)c1ccco1 (stereo not drawn) | -9% | -9%[10 µM] | 8% | -22% | 38%
COCC(=O)n1nc(NCc2ccc(OC)cc2)nc1NCc1ccc(OC)cc1 | ? | 1% | 8% | 12µM* | 10%
SMILES | ALDH1A1 block | Gal4-VP16 FLuc | Sfp PPTase inh | PLK1 PBD block | RORg inh
COc1ccc([N+](=O)[O-])cc1N(CC(=O)O)S(C)(=O)=O | 32µM* | 7% | -12% | 3% | -2%
O=C(Cc1c(F)cccc1Cl)NNC(=O)c1ccc(Br)s1 | . | . | . | 0% | .
O=C(O)C(=O)/C(=C\c1cccc2ccccc12)c1ccc2ccccc2n1 | ? | -13% | -3% | 67µM* | 0%
COc1cc(CN2CCC(Oc3cc(C(=O)NC4CC4)ccc3OC)CC2)cc(OC)c1 | . | -3% | 5% | -9% | -3%
O=C(/C=C\Nc1cccc(F)c1)c1ccc2c(c1)OCO2 | -2% | 10µM* | 11% | -6% | ?
Cc1noc(C)c1COC(=O)CCCc1c[nH]c2ccccc12 | 14µM* | -14% | 50µM* | -11% | -5%
